Test results taken from PubChem BioAssay.

Assay: inhibitors of PAF-induced NFkB signaling in CF airway cells, dose response, cell-based, uHTS hits, panel, cytotoxicity readout (AID 624344)
Settings: CF bronchial epithelial cells, PAF-induced NFkB reporter inhibition, with PAF, run 1; at 79 µM (top of the series) unless noted

Structure (SMILES)	inhibition
CC1CCCCN1c1ncnc(N)c1[N+](=O)[O-] (stereo not given)	113%
NC(c1csc(NC(=O)Nc2cccc(Cl)c2)n1)c1ccccc1Cl (stereo not given)	96.3%
CC1(C)CC(=O)C=C(NC2=CC3OC(c4ccccc4)OCC3OC2=O)C1 (stereo not given)	103%
CC(C)OC(=O)c1cccc(C(=O)Nc2cccc(NC(=O)c3cccc(C(=O)OC(C)C)n3)n2)n1	103% [at 9.88 µM]
O=C(NCc1cccnc1)/C(=C\c1ccc(-c2cccc(Cl)c2)o1)S(=O)(=O)c1ccccc1	101%
CC(=O)OCCCNc1cc(Sc2ccc(Cl)cc2)c2nonc2c1[N+](=O)[O-]	100%
CCOC(=O)Nc1nc(-c2ccccc2)c(C(=O)c2ccccc2)s1	99.4%
CC1=C(C(=O)OCc2ccc3c(c2)OCO3)C(c2cccc([N+](=O)[O-])c2)NC(=O)N1 (stereo not given)	79.1%
Cc1nc([N+](=O)[O-])c(Sc2nc3ccccc3n2C)n1Cc1ccccc1	101%
Cc1ccc(NC(=O)c2nc[nH]c2C(=O)NCCCNC(=O)c2[nH]cnc2C(=O)Nc2ccc(C)cc2)cc1	108%
Cc1nc([N+](=O)[O-])c(Sc2nc3ccc([N+](=O)[O-])cc3[nH]2)n1Cc1ccccc1	101%
Cc1ccc(NC(=O)c2cc(C(=O)c3cc(Cl)ccc3O)cn(-c3ccc(C)cc3)c2=O)cc1	65.5%
COc1ccc(-c2cc(=O)oc3cc(O)ccc23)cc1	105%
COC(=O)c1ccc(-c2ccc(OC)c([C@H]3[C@H]4C=CC[C@@H](C)[C@@H]4C(=O)N3Cc3ccccc3)c2)cc1	111%
CC1C(=O)N(Cc2cn(Cc3ccco3)nn2)CCS(=O)(=O)N1Cc1ccc(-c2ccccc2C(F)(F)F)cc1 (stereo not given)	97.9%
Cc1c([N+](=O)[O-])c2ccc(O)cc2n1-c1ccccc1	109%
CC(C)(C)c1nc(NC(=O)Nc2ccccc2)sc1Br	107%
COc1ccc(NC(=O)Cn2ncn3nc(-c4ccc(OC)cc4)cc3c2=O)cc1	102%
CN(C)CCCN(C(=O)CCSc1ccccc1)c1nc2cc3c(cc2s1)OCO3	106%
C=CCSc1nc2ccccc2n1C(=O)/C=C/c1ccc(OC)c(OC)c1	115%

Structure (SMILES)	inhibition
Cc1ccc(CNc2ncnc3ccc(-c4ccoc4C)cc23)o1	103%
CCOCC(=O)NC1CCc2cc(OC(=O)COCC)c(OC)c(OC)c2-c2ccc(SC)c(=O)cc21 (stereo not given)	45.7%
O=C(CN1C(=O)CCC1=O)Nc1nc(-c2nc3ccccc3s2)cs1	84.7%
COc1ccc2[nH]c(=O)c3c(c2c1)OC(C)(C)C=C3	105%
CCOC(=O)COc1ccc2ccccc2c1/C=C/[N+](=O)[O-]	100%
CCOC(=O)C1(C(=O)OCC)COC(=O)C1CN1Cc2cc3ccccc3nc2C1 (stereo not given)	65.1%
C=C(C)[C@@H]1CC[C@]2(C(=O)O)CC[C@]3(C)[C@H](CC[C@@H]4[C@@]5(C)CC[C@H](O)C(C)(C)[C@@H]5CC[C@]43C)[C@@H]12	47.9%
COc1ccc(-c2cnc(N)nc2-c2ccc(OC)cc2O)cc1	112%
COc1ccccc1NS(=O)(=O)c1ccc(-c2cnc(C3CC3)o2)cc1	82.8%
COc1cccc(-c2cnc3c(NC=O)cc(-c4ccc(OC)cc4OC)cn23)c1	98.2%
Cc1ccc(CNc2ncnc(N)c2[N+](=O)[O-])cc1	87.7%
COc1cc(-c2cnc3c(NC=O)cc(-c4ccc(C)cc4)cn23)cc(OC)c1OC	70.3%
C[C@@H](NC(=O)c1coc(=O)c(Br)c1)c1ccccc1	77.6%
c1cnc2ccc(-n3ccnc3)cc2c1	115%
COc1ccc(-n2nnnc2S(=O)(=O)Cc2ccc(C(=O)O)cc2)cc1	74.7%
CC(=O)c1c(O)cc2c3c1OC(C)(C)C1CCC(C)(CC31)O2 (stereo not given)	111%
CCn1c2ccccc2c2cc(/C=N/O)ccc21	114%
C=C1C(=O)[C@]23C[C@H]1CC[C@H]2[C@]1(C)[C@@H](O)CC[C@@](C)(C(=O)O)[C@H]1C[C@@H]3O	98.4%
Cc1ccccc1S(=O)(=O)Cc1ccc(C(=O)N2CCN(c3cccc(C)c3C)CC2)o1	103%
CCOC(=O)c1[nH]c(C)c(C(=O)N2CCc3ccccc32)c1C	34.1%
